Experimental data as given in PubChem BioAssay (EPA / NIEHS).
Where “and” joins values, the source holds several entries; their conditions need not be identical. Equal values may be shown once. Results filed as inconclusive are left out. Some structures have more than one record in an assay (separate samples or runs), and their calls can disagree. Calls of active or inactive are those of the source. Rule for the calls, unless noted: active = hit-call score of the fitted dose curve at least 0.9, where 1 is the maximum; inactive = score below 0.9.

Legend:
[1] = ATG_TAL_CIS: Attagene CIS-FACTORIAL HepG2 Assay for human TAL Basal Promoter (AID 2282966); conditions: HepG2 Attagene cis-factorial TAL promoter reporter; actives raise or lower the signal;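 note: background control endpoint measuring basal TAL promoter reporter mRNA not a specific factor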
In short: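 In this cell-based multiplex, HepG2 liver cells bearing cis-promoter reporter constructs are dosed for 24 hours. Total RNA is reverse-transcribed and amplified, labelled fragments are sized by capillary electrophoresis, and signal changes are fitted bidirectionally versus DMSO.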

[2] = molecular target: X-box-binding protein 1 (Homo sapiens) (UniProt P17861); assay: ATG_Xbp1_CIS: Attagene CIS-FACTORIAL HepG2 Assay for human X-box Binding Protein 1 (XBP1) (AID 2282972); conditions: HepG2 XBP1 cis-element reporter, Attagene multiplex; actives raise or lower the signal
Sequence of X-box-binding protein 1 (Homo sapiens) (P17861 whole entry, looked up): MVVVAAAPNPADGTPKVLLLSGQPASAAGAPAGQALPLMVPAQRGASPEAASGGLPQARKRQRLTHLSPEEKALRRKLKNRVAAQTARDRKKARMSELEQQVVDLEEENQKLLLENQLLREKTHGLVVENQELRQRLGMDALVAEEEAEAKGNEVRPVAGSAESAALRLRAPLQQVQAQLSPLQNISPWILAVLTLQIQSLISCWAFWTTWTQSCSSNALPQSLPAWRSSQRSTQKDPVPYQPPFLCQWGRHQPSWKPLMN
In short: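 HepG2 cells transiently transfected with multiple cis-element reporter units report endogenous TF activity; 24 h exposure, then reporter mRNA measured by RT-PCR, 6-FAM labelling, HpaI digestion and capillary electrophoresis. Bidirectional fitting versus DMSO.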

[3] = ATG_TGFb_CIS: Attagene CIS-FACTORIAL HepG2 Assay for human Transforming Growth Factor (TGF) (AID 2282967); conditions: HepG2 Attagene CIS TGFb reporter, mRNA transcription; actives raise or lower the signal
In short: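 Endogenous TGFB1-linked transcription factor activity read as reporter mRNA via RT-PCR and capillary electrophoresis, 24 h after dosing transiently transfected HepG2 cells. Gain or loss of signal fitted relative to DMSO.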

[4] = ATG_VDRE_CIS: Attagene CIS-FACTORIAL HepG2 Assay for human Vitamin D Receptor Element (VDRE) (AID 2282968); conditions: HepG2 VDRE cis-reporter transcription, actives raise or lower the signal
In short: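 Reporter mRNA induction, quantified by capillary electrophoresis of fluorescently labelled RT-PCR products, was read 24 h after dosing HepG2 cells carrying transiently transfected cis-regulated reporter units; gain or loss relative to DMSO.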

[5] = molecular target: Nuclear receptor subfamily 1 group I member 3 (Homo sapiens) (UniProt Q14994); assay: ATG_CAR_TRANS: Attagene TRANS-FACTORIAL HepG2 Assay for human Constitutive Androstane Receptor (CAR) (AID 2282969; active = hit-call score of the fitted dose curve at least 0.9, where 1 is the maximum;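 note: activators raise reporter mRNA above DMSO so AC50 marks induction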); conditions: HepG2 Attagene TRANS-FACTORIAL CAR reporter
Sequence of Nuclear receptor subfamily 1 group I member 3 (Homo sapiens) (Q14994 whole entry, looked up, the tested form may be a part): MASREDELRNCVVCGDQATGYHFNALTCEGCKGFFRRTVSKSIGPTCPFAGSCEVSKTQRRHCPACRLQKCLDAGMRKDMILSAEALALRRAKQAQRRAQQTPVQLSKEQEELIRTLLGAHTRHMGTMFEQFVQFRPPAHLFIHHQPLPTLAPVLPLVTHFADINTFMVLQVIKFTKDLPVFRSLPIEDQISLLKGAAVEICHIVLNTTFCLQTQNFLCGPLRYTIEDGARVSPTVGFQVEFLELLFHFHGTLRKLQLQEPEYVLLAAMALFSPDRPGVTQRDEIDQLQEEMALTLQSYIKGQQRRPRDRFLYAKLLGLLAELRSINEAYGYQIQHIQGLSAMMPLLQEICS
In short: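 Readout is reporter mRNA induction, quantified by fluorescent primer extension and capillary electrophoresis after RT-PCR. Cells were HepG2 transiently carrying chimeric NR-Gal4 constructs with GAL4-UAS reporters, treated for 24 h; activity scored upward from DMSO.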

[6] = molecular target: Estrogen receptor (Homo sapiens) (UniProt P03372); assay: ATG_ERa_TRANS: Attagene TRANS-FACTORIAL HepG2 Assay for human Estrogen Receptor alpha (ERa) (AID 2282970; active = hit-call score of the fitted dose curve at least 0.9, where 1 is the maximum); conditions: HepG2 Attagene TRANS ERa GAL4 reporter, mRNA
Sequence of Estrogen receptor (Homo sapiens) (P03372 whole entry, looked up, the tested form may be a part): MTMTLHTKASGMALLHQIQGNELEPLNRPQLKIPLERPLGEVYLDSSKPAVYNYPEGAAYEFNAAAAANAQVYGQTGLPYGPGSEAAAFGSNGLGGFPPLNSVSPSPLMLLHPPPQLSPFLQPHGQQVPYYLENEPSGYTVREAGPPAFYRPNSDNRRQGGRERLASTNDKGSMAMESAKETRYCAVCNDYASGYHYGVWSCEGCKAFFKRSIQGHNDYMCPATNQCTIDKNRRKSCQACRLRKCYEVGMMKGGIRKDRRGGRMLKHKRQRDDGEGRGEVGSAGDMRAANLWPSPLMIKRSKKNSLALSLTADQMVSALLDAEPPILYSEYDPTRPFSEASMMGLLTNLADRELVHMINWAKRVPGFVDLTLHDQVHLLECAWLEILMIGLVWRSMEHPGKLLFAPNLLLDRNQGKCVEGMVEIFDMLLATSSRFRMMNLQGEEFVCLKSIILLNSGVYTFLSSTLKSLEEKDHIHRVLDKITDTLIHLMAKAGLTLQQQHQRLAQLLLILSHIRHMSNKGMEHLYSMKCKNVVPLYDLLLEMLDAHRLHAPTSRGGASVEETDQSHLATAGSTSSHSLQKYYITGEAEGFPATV
In short: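 After 24 h of compound treatment, RNA from HepG2 cells bearing transfected GAL4-UAS reporter constructs is converted to cDNA, amplified and fluorescently labelled. Capillary electrophoresis resolves the ERa-linked reporter; DMSO serves as negative control.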

[7] = molecular target: Steroid hormone receptor ERR1 (Homo sapiens) (UniProt P11474); assay: ATG_ERRa_TRANS: Attagene TRANS-FACTORIAL HepG2 Assay for human Estrogen-Related Receptor alpha (ERRa) (AID 2282971; active = hit-call score of the fitted dose curve at least 0.9, where 1 is the maximum); conditions: HepG2 Attagene TRANS reporter, ERRa transactivation
Sequence of Steroid hormone receptor ERR1 (Homo sapiens) (P11474 whole entry, looked up, the tested form may be a part): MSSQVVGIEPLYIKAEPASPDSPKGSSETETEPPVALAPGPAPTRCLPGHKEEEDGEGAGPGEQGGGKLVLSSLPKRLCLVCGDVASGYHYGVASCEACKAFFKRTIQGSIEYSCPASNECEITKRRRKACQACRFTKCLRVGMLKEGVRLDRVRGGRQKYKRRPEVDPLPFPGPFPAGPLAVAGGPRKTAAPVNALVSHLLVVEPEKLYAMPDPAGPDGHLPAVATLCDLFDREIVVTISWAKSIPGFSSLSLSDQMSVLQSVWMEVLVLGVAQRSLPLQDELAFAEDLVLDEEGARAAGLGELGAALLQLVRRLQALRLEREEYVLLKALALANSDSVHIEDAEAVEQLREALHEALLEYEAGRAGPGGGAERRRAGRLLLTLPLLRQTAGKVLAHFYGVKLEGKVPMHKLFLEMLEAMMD
In short: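 Transfected HepG2, 24 h dosing, ERRa-Gal4 chimera driving GAL4-UAS reporter. Readout: reporter mRNA via RT-PCR plus capillary electrophoresis (fluorescence). Positive direction vs DMSO control.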

[8] = ATG_M_19_TRANS: Attagene TRANS-FACTORIAL HepG2 Assay for M19 Transcription Factor (Internal Marker) (AID 2282974; active = hit-call score of the fitted dose curve at least 0.9, where 1 is the maximum); conditions: HepG2 Attagene TRANS-FACTORIAL M19 internal marker reporter
In short: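 HepG2 transiently transfected with GAL4-UAS multiplex reporter constructs, exposed 24 h; reporter RNA quantified by RT-PCR, 6-FAM labeling, HpaI digestion and capillary electrophoresis; internal background marker fitted upward versus DMSO.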

[9] = ATG_GAL4_TRANS: Attagene TRANS-FACTORIAL HepG2 Assay for GAL4 (Internal Marker) (AID 2282976; active = hit-call score of the fitted dose curve at least 0.9, where 1 is the maximum); conditions: HepG2 Attagene TRANS GAL4 internal marker reporter
In short: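 RT-PCR/capillary electrophoresis readout of reporter mRNA. HepG2, transient MRTU transfection (GAL4-UAS reporters), 24 h compound exposure. Background-control endpoint, positive direction vs DMSO baseline.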

[10] = molecular target: Androgen receptor (Homo sapiens) (UniProt P10275); assay: ATG_AR_TRANS: Attagene TRANS-FACTORIAL HepG2 Assay for human Androgen Receptor (AR) (AID 2282973; active = hit-call score of the fitted dose curve at least 0.9, where 1 is the maximum); conditions: HepG2 Attagene TRANS-FACTORIAL AR reporter transcription
Sequence of Androgen receptor (Homo sapiens) (P10275 whole entry, looked up, the tested form may be a part): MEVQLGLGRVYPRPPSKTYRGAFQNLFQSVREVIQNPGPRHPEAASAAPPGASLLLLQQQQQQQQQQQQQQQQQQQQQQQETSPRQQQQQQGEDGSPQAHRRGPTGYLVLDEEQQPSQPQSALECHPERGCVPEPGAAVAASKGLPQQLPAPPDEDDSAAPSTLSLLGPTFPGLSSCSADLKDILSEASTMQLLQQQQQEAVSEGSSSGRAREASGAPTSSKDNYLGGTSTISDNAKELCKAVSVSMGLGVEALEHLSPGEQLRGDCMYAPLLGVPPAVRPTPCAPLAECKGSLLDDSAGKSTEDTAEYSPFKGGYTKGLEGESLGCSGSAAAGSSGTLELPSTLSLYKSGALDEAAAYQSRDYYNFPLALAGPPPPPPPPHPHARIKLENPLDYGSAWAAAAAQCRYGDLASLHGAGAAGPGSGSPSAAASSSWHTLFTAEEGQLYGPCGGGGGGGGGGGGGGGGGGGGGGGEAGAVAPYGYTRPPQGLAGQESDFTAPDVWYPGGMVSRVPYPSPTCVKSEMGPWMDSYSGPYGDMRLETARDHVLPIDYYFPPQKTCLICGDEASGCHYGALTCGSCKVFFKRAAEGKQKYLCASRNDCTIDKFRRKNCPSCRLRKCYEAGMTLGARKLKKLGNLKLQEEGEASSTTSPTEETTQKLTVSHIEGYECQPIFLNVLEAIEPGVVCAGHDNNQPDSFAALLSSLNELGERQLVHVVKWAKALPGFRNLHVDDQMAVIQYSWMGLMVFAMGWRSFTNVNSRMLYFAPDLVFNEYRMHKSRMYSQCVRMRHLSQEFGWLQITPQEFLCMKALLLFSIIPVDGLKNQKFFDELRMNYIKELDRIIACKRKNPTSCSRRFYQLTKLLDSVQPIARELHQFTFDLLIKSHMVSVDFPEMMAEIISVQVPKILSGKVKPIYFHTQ
In short: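 Readout is reporter transcript abundance, quantified by fluorescent RT-PCR products separated on capillary electrophoresis. Human HepG2 liver cells carried transiently transfected NR-Gal4 chimera plus GAL4-UAS reporter constructs and were dosed for 24 h; activity scored upward versus DMSO.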

Measured: AC50

C[C@@H]1C[C@@H]([C@H](O)CC2CC(=O)NC(=O)C2)C(=O)[C@@H](C)C1
active: [1] 0.191 µM | [2] 89.5 µM
inactive: [1] | [2]

c1ccc(N=NNc2ccccc2)cc1
inactive: [1] | [3] | [5] | [7]
active: [4] 28.4 µM | [6] 27.1 µM | [2] 108 µM

COP(=S)(OC)Oc1c(Cl)cc(C)cc1Cl
active: [4] 7.7 µM | [6] 3.3 µM
not listed: [10]
inactive: all other assays above

O=C(Cc1ccccc1)c1ccccc1
active: [6] 22.7 µM
not listed: [7] | [9] | [10]
inactive: all other assays above

Cc1ccc(N)cc1Cl
inactive: [1] | [3] | [4] | [5] | [6]

COc1cc(OC)nc(NC(=O)NS(=O)(=O)c2ncccc2C(=O)N(C)C)n1
active: [6] 77.8 µM
inactive: [1] | [3] | [4] | [5]

ClC1=C(Cl)[C@]2(Cl)[C@@H]3[C@@H](Cl)[C@@H](Cl)C[C@@H]3[C@@]1(Cl)C2(Cl)Cl
not listed: [7] | [8] | [10]
inactive: all other assays above

CC12CC1(C)C(=O)N(c1cc(Cl)cc(Cl)c1)C2=O (stereo not drawn)
active: [4] 8.04 µM
inactive: [1] | [3] | [4] | [5] | [2] | [10] | [8]

COP(=S)(OC)Oc1ccc(Sc2ccc(OP(=S)(OC)OC)cc2)cc1
inactive: [5] | [6] | [10]
active: [1] 57.7 µM | [3] 61.7 µM | [4] 9.75 µM | [2] 6.02 µM

CC(C)C1CCC(Cc2ccc(Cl)cc2)C1(O)Cn1cncn1 (stereo not drawn)
active: [4] 4.62 µM
not listed: [7] | [10]
inactive: all other assays above

COC(=O)c1sccc1S(=O)(=O)NC(=O)Nc1nc(C)nc(OC)n1
inactive: [1] | [3] | [4] | [5] | [6] | [8]

CCCCCCCCc1ccc(O)cc1
inactive: [1] | [3] | [4] | [5] | [10] | [8] | [9]
active: [4] 18.9 µM

Oc1ccc(-c2ccccc2)cc1
inactive: [1] | [3]
active: [4] 83.2 µM

COc1ccc(C=O)cc1
not listed: [7] | [9] | [10]
inactive: all other assays above

O=C1C2(Cl)C3(Cl)C4(Cl)C(Cl)(Cl)C5(Cl)C3(Cl)C1(Cl)C5(Cl)C24Cl (stereo not drawn)
active: [1] 20.3 µM | [4] 13.1 µM | [2] 15.9 µM
inactive: [1] | [3] | [4] | [7] | [2] | [10] | [8] | [9]

Oc1cccc2cccnc12
active: [4] 67.9 µM
inactive: [1] | [3] | [4] | [2]

CCOP(=S)(OCC)SCSP(=S)(OCC)OCC
inactive: [1] | [3] | [5] | [2] | [8]
active: [4] 1.32 µM | [6] 3.88 µM

CCOP(=S)(OCC)Oc1ccc(S(C)=O)cc1 (stereo not drawn)
active: [4] 31.2 µM
not listed: [7] | [9] | [10]
inactive: all other assays above

BrCCBr
active: [6] 27.5 µM
not listed: [10]
inactive: all other assays above

CC(=O)C(Cl)C(=O)N(C)C (stereo not drawn)
not listed: [7] | [9] | [10]
inactive: all other assays above

CCc1ccccc1N
not listed: [7] | [10]
inactive: all other assays above

O=S(=O)(c1ccc(Cl)cc1)c1ccc(Cl)cc1
inactive: [1] | [3] | [5] | [6] | [2]
active: [4] 27.2 µM

C[C@]12CCC(=O)C[C@@H]1CC[C@@H]1[C@@H]2CC[C@]2(C)[C@@H](O)CC[C@@H]12
inactive: [1] | [3] | [4] | [7] | [2] | [8]
active: [3] 123 µM and 99.6 µM | [4] 33 µM and 17.9 µM and 23.4 µM

ClCc1cccnc1
active: [3] 63.2 µM | [4] 48.3 µM | [2] 58.1 µM
inactive: [1] | [5] | [6] | [8]

CCN1CCC2(CC1)COc1cc3c(cc12)N(C(=O)c1ccc(-c2ccc(-c4nnc(C)o4)cc2C)cc1)CC3
not listed: [10]
inactive: all other assays above

CC(C)(C)CC(C)(C)c1ccc(O)cc1
inactive: [1] | [3] | [4] | [10] | [8]
active: [4] 3.28 µM and 14.2 µM

CNC(=O)O/N=C/C(C)(C)S(C)=O (stereo not drawn)
not listed: [7] | [8] | [10]
inactive: all other assays above

Cl/C=C/Cl
inactive: [1] | [3] | [4]

O=C(O)Cc1ccccc1
not listed: [7] | [9] | [10]
inactive: all other assays above

ClC1=C(Cl)[C@]2(Cl)[C@H]3[C@H]([C@H]4C=C[C@H]3C4)[C@@]1(Cl)C2(Cl)Cl
active: [6] 8.38 µM
not listed: [7] | [9] | [10]
inactive: all other assays above

CCCCC(CC)CO[N+](=O)[O-] (stereo not drawn)
active: [4] 143 µM
inactive: [1] | [3]

CCOP(=O)(CN(CCO)CCO)OCC
inactive: [1] | [3] | [4]

CC(C)OC(=O)Nc1ccccc1
inactive: [1] | [3] | [4]

O=C(O)C(F)(F)C(F)(F)C(F)(F)C(F)(F)C(F)(F)C(F)(F)C(F)(F)C(F)(F)C(F)(F)C(F)(F)F
inactive: [1] | [5] | [7] | [2] | [8]
active: [1] 95.5 µM | [3] 105 µM and 13.4 µM | [4] 25.7 µM and 16.8 µM | [2] 26.7 µM

COP(=O)(OC)OC
not listed: [8] | [9]
inactive: all other assays above

ClCc1ccccn1
inactive: [1] | [3] | [4] | [5] | [6]
active: [2] 65.6 µM

O=Cc1cccc(Oc2ccccc2)c1
inactive: [1] | [3] | [4] | [5] | [2]
active: [6] 26.6 µM

CCOP(=S)(OCC)Oc1nc(Cl)c(Cl)cc1Cl
active: [4] 5.83 µM | [6] 26.9 µM | [2] 100 µM
not listed: [7] | [9]
inactive: all other assays above

CC(C)CCCCCCOC(=O)c1ccccc1C(=O)OCCCCCCC(C)C
inactive: [1] | [3] | [4] | [5] | [10] | [8]

CCC1(c2ccc(N)cc2)CCC(=O)NC1=O (stereo not drawn)
inactive: [1] | [3] | [4] | [6] | [2] | [10]

CCC(=O)c1ccccc1
inactive: [1] | [3] | [4] | [5] | [2]

O=C/C=C/c1ccccc1
inactive: [1] | [3] | [5] | [2] | [8]
active: [4] 45.5 µM

[O-][Cl+2]([O-])O
inactive: [1] | [3] | [4] | [5] | [2] | [9]

CCC(C)(C)c1ccc(O)c(C(C)(C)CC)c1
active: [4] 15.9 µM | [5] 33.4 µM
inactive: [1] | [3] | [7] | [8]

CC(C)(c1ccccc1)c1ccc(O)c(C(C)(C)c2ccccc2)c1
active: [4] 0.702 µM | [6] 5.55 µM
inactive: [1] | [3] | [5] | [8]

C=CC#N
not listed: [5] | [10]
inactive: all other assays above

CCNc1nc(NC(C)(C)C)nc(SC)n1
inactive: [1] | [3] | [6] | [2]
active: [4] 31.8 µM

CC(Br)C(=O)O (stereo not drawn)
not listed: [6] | [7] | [10]
inactive: all other assays above

CC1(C)CCC(Cc2ccc(Cl)cc2)C1(O)Cn1cncn1 (stereo not drawn)
active: [4] 17.7 µM | [6] 5.3 µM
inactive: [1] | [3] | [7] | [8] | [9]

COc1ccccc1OC
inactive: [1] | [3] | [4] | [6] | [2]

COc1cccc(C=O)c1
active: [3] 0.175 µM
not listed: [6] | [9] | [10]
inactive: all other assays above

CN(CCCC(=O)c1cccnc1)N=O
not listed: [6] | [7] | [9]
inactive: all other assays above

CC(=O)C=C(C)C
not listed: [5] | [8] | [10]
inactive: all other assays above

NC(=O)O
not listed: [6] | [10]
inactive: all other assays above

CC1(C)Cc2cccc(O)c2O1
inactive: [1] | [3] | [4] | [6] | [2]
